Measurements as given in the supplement of paper PMC9694430.

system: LOC_OS02G17970-cb001; experiment: thermal shift delta Tm vs DMSO control; higher = stronger stabilization (binding); settings: 12.5 µM; protein concentration 2 µM
How it was run: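 Rice kinase domain constructs were expressed in E. coli, purified, and tested by differential scanning fluorimetry with compound added in DMSO. Each well of a 96-well plate held 19.5 μl of 2 μM kinase in 100 mM potassium phosphate pH 7.5, 150 mM NaCl, 10% glycerol and 5 × SYPRO Orange, and fluorescence was read from 25°C to 95°C at 0.05°C/s. The melting temperature shift is the mean of triplicates, taken against protein with DMSO alone after Boltzmann fitting.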

| Structure (SMILES) | thermal shift delta Tm [°C] |
| --- | --- |
| Clc1ccc(C2(c3ccc(-c4cn[nH]c4)cc3)CCNCC2)cc1 | 1.03 |
| CN(C)Cc1cccc(N/C(=C2\C(=O)Nc3cc(C(N)=O)ccc32)c2ccccc2)c1 | 0.67 |
| CC[C@H](CO)Nc1nc(NCc2ccccc2)c2ncn(C(C)C)c2n1 [Roscovitine (Seliciclib,CYC202)] | 0.31 |
| Cc1cc(Nc2cc(N3CCN(C)CC3)nc(/C=C/c3ccccc3)n2)n[nH]1 | -0.1 |
